Assay results published in ChEMBL document CHEMBL1157539, “Thousands of chemical starting points for antimalarial lead identification” (Nature, 2010).

System: Plasmodium falciparum
Experiment: GSK_TCMDC: Inhibition of Plasmodium falciparum 3D7 in whole red blood cells, using parasite LDH activity as an index of growth. Test compounds present at 2uM
Format: functional

Which Inhibition does the source give for `Cc1cc(NC(=O)[C@H](CC2CCCCC2)Nc2ccc(C#N)c3ccccc23)ccc1F.O=C(O)C(F)(F)F` here?
Its Inhibition is 100%.

How did the Inhibition turn out when `CNC(=O)COc1ccc(Nc2nnc(-c3ccc(C)c(S(=O)(=O)NCC4CCCO4)c3)c3ccccc23)cc1` (centres undefined) was run?
Its Inhibition is 90%.

How did the Inhibition turn out when `OCCCCCCNc1ccnc2[nH]c3ccc(I)cc3c12` was run?
Its Inhibition is 100%.

Which Inhibition does the source give for `CC(=O)Nc1ncc(C(=O)Nc2cccc(-c3ccc(-c4nc5cc(F)ccc5[nH]4)cc3)c2)s1` here?
Its Inhibition is 94%.

For `Cl.N=C(N)Nc1ccc(NC(=O)Nc2ccc(NC(=N)N)cc2)cc1`, which Inhibition is on record?
Its Inhibition is 85%.

With `Cc1nc(C)c(-c2ccc(C(=O)c3ccc(Cl)cc3)cc2)c(O)c1Br` as the compound, how does the Inhibition read?
Its Inhibition is 97%.

With `COC(=O)c1cccc(CNCc2cccc(-c3ccc(-c4nc5cccc(C)c5[nH]4)s3)c2)c1.O=C(O)C(F)(F)F` as the compound, how does the Inhibition read?
The Inhibition was 100%.

How did the Inhibition turn out when `COc1cccc(C(=O)Nc2ccc(-c3nc4ccccc4[nH]3)cc2)c1` was run?
Its Inhibition is 95%.

With `N#Cc1ccnc(-c2ccc(CNC3CCN(CC4Cn5c(=O)ccc6ccc(F)c4c65)CC3)cc2)c1.O=C(O)C(F)(F)F` (centres undefined) as the compound, how does the Inhibition read?
The Inhibition was 88%.

How did the Inhibition turn out when `CC(=O)Nc1ccc(CN2CCC(NC(=O)c3cc(-c4ccc(N(C)C)cc4)cs3)C2)cc1.O=C(O)C(F)(F)F` (centres undefined) was run?
Its Inhibition is 83%.

With `COc1cc(C(=O)NC2CC(C)(C)N(C)C(C)(C)C2)ccc1-c1cc2cc(Cl)c(Cl)cc2[nH]1` as the compound, how does the Inhibition read?
The Inhibition was 89%.

For `O=C(NCCc1ccccc1)N(Cc1cccc(-c2ccc(CNCCc3ccccc3)cc2)c1)C1CCN(Cc2ccccc2)CC1.O=C(O)C(F)(F)F`, which Inhibition is on record?
Its Inhibition is 90%.

How did the Inhibition turn out when `CC(=O)c1ccc(NC(=O)CSc2nc(-c3ccccc3Cl)ns2)cc1` was run?
The Inhibition was 89%.

`NC1CCN(Cc2ccc(-c3ccc(-c4nc5ccccc5[nH]4)cc3)cc2)C1.O=C(O)C(F)(F)F` (centres undefined) was tested. Which Inhibition did it give?
Its Inhibition is 100%.

How did the Inhibition turn out when `O=C(NCCN1CCOCC1)c1ccc(CNC(=O)c2ccc(O)c(-c3ccc(Cl)c(Cl)c3)c2)cc1` was run?
Its Inhibition is 87%.

With `CC(=O)N[C@H](C(=O)Nc1cccc(-c2ccc(-c3nc4cccc(C)c4[nH]3)s2)c1)C(C)C` as the compound, how does the Inhibition read?
Its Inhibition is 93%.

For `O=c1cc(NCCC(CNCCc2ccccc2)NCc2cc(Br)cc(Br)c2)[nH]c2ccccc12` (centres undefined), which Inhibition is on record?
The Inhibition was 98%.

For `CCOc1ccc(C2CCN(CCCCNC(=O)c3ccc(NC(=O)c4ccc(Cl)cc4)cc3)CC2)c(Cl)c1`, which Inhibition is on record?
Its Inhibition is 100%.

`CN(C)CCCOc1ccc(CN2CC[C@H](NC(=O)c3ccc(Cl)c(Cl)c3)C2)c2ccccc12.O=C(O)C(F)(F)F` was tested. Which Inhibition did it give?
Its Inhibition is 100%.

How did the Inhibition turn out when `Oc1ccccc1N1CCN(c2ccc(-c3nc4ccccc4[nH]3)cn2)CC1` was run?
Its Inhibition is 97%.

How did the Inhibition turn out when `Cc1ncccc1-c1cccc2c(NC(=O)Nc3ccc4nccc(N5CCN(C)CC5)c4c3)cccc12.Cl` was run?
Its Inhibition is 100%.

Which Inhibition does the source give for `CCOc1ccc(CCC(=O)O)cc1OCC` here?
The Inhibition was 94%.

With `CCn1c(-c2nonc2N)nc2c(-c3cccc(NC(=O)Nc4ccc(C(F)(F)F)cc4)c3)ncc(OCCCN)c21.O=C(O)C(F)(F)F` as the compound, how does the Inhibition read?
Its Inhibition is 94%.

For `CCCCCCn1c(Sc2ccc(C#N)c([N+](=O)[O-])c2)nnc1-c1ccc(OC)cc1`, which Inhibition is on record?
Its Inhibition is 95%.

Which Inhibition does the source give for `Nc1ccnc(N2CCC(CCOc3cc(C(F)(F)F)nc4c(C(F)(F)F)cccc34)CC2)c1` here?
Its Inhibition is 98%.

For `CCN(Cc1ccc(-c2ccc(C(F)(F)F)cc2)cc1)C(=O)Cn1c(SCc2cccc(F)c2F)cc(=O)c2cc(CN3CCCCC3)ccc21.Cl`, which Inhibition is on record?
Its Inhibition is 100%.

How did the Inhibition turn out when `COc1cccc(CC(=O)N2CCC(n3c(C)nc4ccc(C)cc43)CC2)c1` was run?
Its Inhibition is 100%.

How did the Inhibition turn out when `C=C(C)C1CC=C(CN2CCCC(n3ccc4cc(NC(=O)c5ccco5)ccc43)CC2)CC1` (centres undefined) was run?
The Inhibition was 90%.

`CC(C)CNCc1ccc(-c2cccc(CN(C(=O)NCCc3ccccc3)C3CCN(Cc4ccccc4)CC3)c2)cc1.O=C(O)C(F)(F)F` was tested. Which Inhibition did it give?
The Inhibition was 100%.

With `Cc1nc(-c2ccc(-c3ccc(C(=O)Nc4ccc(-n5ccnc5)c(N5CCN(C)CC5)c4)cc3)c(C)c2)no1` as the compound, how does the Inhibition read?
The Inhibition was 100%.

How did the Inhibition turn out when `CCOC(=O)C1=C(C)N=c2sc(=Cc3cc(Cl)ccc3O)c(=O)n2C1c1ccc(OC)cc1` (centres undefined) was run?
Its Inhibition is 99%.

For `COc1ccc(NC(=O)NC2CCN(CCCCCNC(=O)/C=C/c3ccc(Cl)c(Cl)c3)C2)c(OC)c1` (centres undefined), which Inhibition is on record?
The Inhibition was 96%.

Which Inhibition does the source give for `COc1ccc(Nc2nccc(N3CCC(NC(=O)Nc4cc(C)ccc4C)C3)n2)cc1` (centres undefined) here?
The Inhibition was 91%.

`Cl.O=C(Nc1ccc(Cl)c(Cl)c1)N1CCc2cc3nccc(N4CCN5CCC[C@H]5C4)c3cc21` was tested. Which Inhibition did it give?
Its Inhibition is 100%.

`CN1CCN=C1c1ccc(NC(=O)Nc2ccc(C3=NCCN3C)cc2)cc1.Cl` was tested. Which Inhibition did it give?
The Inhibition was 85%.

With `Cc1ccc(C)c(Sc2ccc(NC(=O)CN3CCN(C(=O)c4ccco4)CC3)cc2)c1` as the compound, how does the Inhibition read?
The Inhibition was 96%.

Which Inhibition does the source give for `C[C@@H](Oc1cc(-n2cnc3cc(SCCN4CCN(C)CC4)ccc32)sc1C(N)=O)c1ccccc1Cl` here?
Its Inhibition is 90%.

How did the Inhibition turn out when `O=C(Cc1cccc(Cl)c1)Nc1ccc(N2CCC(NCc3ccc4ncccc4c3)CC2)cc1` was run?
Its Inhibition is 81%.

With `O=C(Cc1ccc(-n2cnnn2)cc1)N(Cc1cncn1Cc1cccc(C(F)(F)F)c1)CC1CC1` as the compound, how does the Inhibition read?
The Inhibition was 86%.
